About 1,400 (61%) of roughly 2,300 compounds were called active. About 29% were inconclusive and are not listed. So high a share suggests a set chosen from earlier hits. The list shows a part of the results. A number with no mark means an inactive call. Calls come from the whole dose curve; as a rule, active = well fitted inhibition curve with a large enough effect; inconclusive = small, poorly fitted or top-dose-only effect, or effect the other way; inactive = no such curve, though single readings can be large or run the other way.
% is set by controls: 0 for no effect and ±100 for the full control effect; potency is the fitted concentration of half-maximal effect.

This experiment can be described thus: Confirmation screen for delayed death inhibitors of the malarial parasite plastid, 96 hour incubation. Note: nearly all actives have a fitted effect of over 60% in size. As to conditions: P. falciparum luciferase growth in erythrocytes; series mostly up to 28.7 µM; activity change, negative = inhibition: at the top concentration. The procedure, abridged: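 Two-generation (96 h, 37 C) exposure of P. falciparum carrying an integrated firefly luciferase reporter in erythrocytes, 0.1% parasitemia and 2% hematocrit final, Albumax-supplemented RPMI. Luminescence decrease measures growth inhibition.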
Turning to `CC1CCN(CCc2nc3cc(NS(=O)(=O)c4ccc(F)cc4)ccc3n2C)CC1`, the Potency was 12.6 µM (active). Consider `CCOc1ccc(/C=C2\SC(=S)N(C(C(=O)O)c3ccccc3)C2=O)cc1OC` (centres undefined), for which the “activity change, negative = inhibition” value is -7.03%. Take `CCOC(=O)c1ccc(N2N=C(C)/C(=C/C=C/c3ccco3)C2=O)cc1`: the Potency was 5.62 µM (active). On the same count and under the same terms, next, `CS(=O)(=O)c1ccc(-c2nnc(NC(=O)c3ccc(S(=O)(=O)N4CCCC4)cc3)o2)cc1`: 15.8 µM (active).

For the compound `CCOc1ccc2c(c1)C(c1ccccc1)=NNC(c1ccccc1)=N2`, the Potency was 10 µM (active). On to `CCOc1ccc(/C=C/[N+](=O)[O-])c2ccccc12`, for which the Potency was 15.8 µM (active). Still for that read-out and setting: next, `CCC(C)(C)NC(=O)C(c1cccc(OC)c1OC)N(CC(C)C)C(=O)CCC(=O)Nc1cc(C)on1` (centres undefined): 7.94 µM (active). On to `COc1ccccc1NC(=O)c1oc2ccccc2c1NC(=O)C1CC1`, for which the Potency is 7.94 µM (active). Take `CN(C)c1ccc2nc3ccc(=[N+](C)C)cc-3sc2c1`: the Potency is 0.0631 µM (active). As to `Cn1c(=O)oc2cc(S(=O)(=O)NCCC(=O)NCc3ccc(F)cc3)ccc21`, the Potency is 12.6 µM (active). Turning to `O=C(NC12CC3CC(CC(C3)C1)C2)c1ccc([N+](=O)[O-])o1`, the Potency was 2.24 µM (active). For `CCCCNC(=O)c1onc(CSc2cc(C)ccc2C)c1C(=O)O`, the “activity change, negative = inhibition” value is -0.286%.

Turning to `Cc1ccccc1C1=NC(C(F)(F)F)(C(F)(F)F)c2c(n(-c3ccc(F)cc3)c(=O)[nH]c2=O)N1`, the Potency was 11.2 µM (active). In the case of `Cc1ccsc1/C=N/NC(=O)c1nnn(-c2nonc2N)c1-c1ccc2c(c1)OCO2`, the Potency was 0.891 µM (active). In the case of `COc1ccccc1N1CCN(C2CCCN(Cc3ccc(Cl)cc3)C2)CC1` (centres undefined), the Potency is 2.51 µM (active). On the same count and under the same terms, next, `CC(C)(C)c1nc(SCC(=O)Nc2nc3c(s2)CCCC3)c2ccccc2n1`: 2 µM (active); `COc1ccccc1CNC(=O)CCCn1nc(C)c2c(C)n(-c3ccccc3)nc2c1=O`: 12.6 µM (active).

As for `N#Cc1ccccc1S(=O)(=O)N1CCC(C(=O)NCc2ccccc2CN2CCCC2)CC1`, the Potency is 14.1 µM (active).

Regarding `COc1cccc(NC(C)C(=O)Nc2cc([N+](=O)[O-])ccc2Cl)c1` (centres undefined), the Potency was 3.16 µM (active).

In the case of `Cc1cccc(Nc2nc3c(S(=O)(=O)c4ccccc4)nnn3c3ccccc23)c1C`, the Potency was 3.98 µM (active). Still for that read-out and setting: next, `CC(C)CCSc1nc(N)c(C#N)cc1C#N`: 5.62 µM (active); `COc1ccc(OCCOc2ccc(S(=O)(=O)N3CCCC3)cc2C(N)=O)cc1`: 10 µM (active). As for `O=C(CNC(=O)c1cccc(S(=O)(=O)N2CCc3ccccc32)c1)Nc1ccc(F)c(F)c1F`, the Potency was 11.2 µM (active). `Cc1oc(=O)c(NC(=O)c2ccc(Cl)cc2)cc1C(=O)c1ccccc1`: the “activity change, negative = inhibition” value is -6.13%. On to `O=C(C=C=Nc1ccccc1)C(=O)N=C=Cc1ccccc1`, for which the Potency was 7.94 µM (active). With `Cc1ccc(OCC(=O)Nn2cnnc2)c(Br)c1`, the “activity change, negative = inhibition” value was 8%. Consider `COc1cccc(C(=O)NC2CC(C)(C)Cc3c2cnn3-c2cccc(F)c2)c1OC` (centres undefined), for which the Potency is 12.6 µM (active). Take `Cc1ccc(S(=O)(=O)Nc2cccc3cccnc23)c([N+](=O)[O-])c1`: the Potency is 3.98 µM (active). As for `CCOc1cc(/C=C2\CN(CC)C/C(=C\c3ccc(O)c(OCC)c3)C2=O)ccc1O`, the Potency was 3.16 µM (active). Turning to `CC[C@]1([C@H]2O[C@@H]([C@@H]3O[C@](O)(CO)[C@@H](C)C[C@H]3C)C[C@H]2C)CC[C@@H]([C@]2(C)CC[C@@]3(C[C@@H](O)[C@@H](C)[C@@H]([C@H](C)[C@H](OC)[C@H](C)C(=O)O)O3)O2)O1`, the Potency is 0.112 µM (active). Still for that read-out and setting: next, `CO[C@H]1[C@H](O[C@H]2O[C@@H](C)[C@@H](O[C@@H]3C[C@](C)(O)[C@H](O)[C@H](C)O3)[C@@H](N(C)C)[C@@H]2O)[C@@H](CC=O)C[C@@H](C)[C@@H](O[C@H]2CC[C@H](N(C)C)[C@H](C)O2)/C=C\C=C/C[C@@H](C)OC(=O)C[C@H]1O`: 2.51 µM (active); `Cc1c(C(=O)N2CCC(n3nccc3NC(=O)C3CC3)CC2)[nH]c2ccc(Cl)cc12`: 14.1 µM (active); `COC(=O)c1c(NC(=O)c2cccc(N3C(=O)CCC3=O)c2)sc2c1CCN(C(C)=O)C2`: 11.2 µM (active). As for `COc1ccc(CN(CCC(c2ccccc2)c2ccco2)C(=O)c2ccco2)cc1` (centres undefined), the Potency is 8.91 µM (active). Take `O=C(COc1cccc2ccccc12)Nc1ccc(Cl)cc1C(=O)O`: the “activity change, negative = inhibition” value was 2.28%. `COc1ccc(C2(c3ccc(OC)cc3)NC(=O)N(CC(=O)Nc3ccc(C(N)=O)cc3)C2=O)cc1`: the Potency is 3.98 µM (active).

In the case of `OC1CCN(c2c3c(nc4cc(-c5ccc(Cl)cc5)nn24)CCC3)CC1`, the Potency is 3.98 µM (active).

For `COc1ccc(C(=O)CSc2nnc(C3CCCCC3)n2N)c(OC)c1`, the Potency was 3.16 µM (active).

As for `O=C1CN(c2nc(-c3cccnc3)nc3scc(-c4ccccc4)c23)CCN1`, the “activity change, negative = inhibition” value is 18.9%. With `CCOc1ccccc1CNC(=O)c1cc2oc3ccccc3c2n1CC`, the Potency was 12.6 µM (active).

In the case of `COc1cc(C(=O)Nc2ccc(Nc3ccccc3)cc2)cc(OC)c1OC`, the Potency was 5.01 µM (active).

For the compound `Cn1c(=O)n(Cc2ccccc2)c(=O)c2c1nc1n2CCN1Cc1ccco1`, the Potency was 7.94 µM (active). In the case of `CC(c1ccco1)N(C(=O)c1cc(Cl)cc(Cl)c1)c1ccccn1` (centres undefined), the Potency was 12.6 µM (active). On to `COc1ccc(-c2c(C(C)=O)c(C)n(C)c2C)cc1`, for which the Potency was 10 µM (active). For `O=C(c1ccccc1)c1nn(-c2ccc(Cl)cc2)c(=O)cc1C(F)(F)F`, the Potency is 12.6 µM (active). Still for that read-out and setting: next, `CCO[C@H]1OC(C(=O)N2CCN(Cc3ccc4c(c3)OCO4)CC2)=C[C@@H](c2ccc(C(F)(F)F)cc2)[C@@H]1CCCO`: 2 µM (active). As to `COc1cc(/C=C2\CC(C(C)(C)C)C/C(=C\c3cc(OC)c(OC)c(OC)c3)C2=O)cc(OC)c1OC` (centres undefined), the Potency is 3.16 µM (active). Same read-out and setting: next, `O=S(=O)(c1cnc[nH]1)N1CCN(C(c2ccc(F)cc2)c2ccc(F)cc2)CC1`: 11.2 µM (active).

Turning to `Cc1ccc(C)c(-n2nnnc2Sc2nnnn2-c2ccccc2)c1`, the Potency is 10 µM (active). For `O=C(Nc1ccccc1)C1=C[C@@H](C2CCCCC2)C[C@@H](OCc2ccc(CO)cc2)O1`, the Potency was 10 µM (active). The same measure, in the same setting: next, `CSc1ccc(CNC(=O)C(C)n2nc(C)c3c(C)n(-c4ccccc4)nc3c2=O)cc1` (centres undefined): 11.2 µM (active); `COC(=O)c1ccc(C2N=C(c3cccs3)CC(c3ccccc3O)N2)cc1` (centres undefined): 5.62 µM (active). In the case of `O=C(O)c1ccc(/C=N/NC(=O)c2ccc3c(c2)OCCO3)cc1`, the “activity change, negative = inhibition” value was 24%. As for `Cc1ccccc1NC(=O)Cc1nnc(SCC(=O)NC2CCCCC2)n1C`, the “activity change, negative = inhibition” value was -11.3%.

With `CC(NC(=O)CCl)c1ccccc1Br` (centres undefined), the Potency was 0.794 µM (active). In the case of `O=C(CN1CCCCC1)N/N=C/c1ccc(Cl)cc1`, the “activity change, negative = inhibition” value is 6.26%.

For the compound `CN(Cc1ccccc1Cl)C(=O)C1CCC(=O)N(CCc2cccc(F)c2)C1` (centres undefined), the Potency is 7.94 µM (active). For the compound `Cc1cccc(C)c1Nc1c(-c2ccc(N3CCOCC3)cc2)nc2ncccn12`, the Potency was 12.6 µM (active). As to `O=C(COc1ccccc1)Nc1nnc(-c2ccc(F)cc2)o1`, the “activity change, negative = inhibition” value was 6.86%. `O=C(CCl)Nc1c2c(nn1-c1ccccc1)CSC2`: the Potency was 2.24 µM (active).

Consider `COc1cc(/C=C2\COC/C(=C\c3ccc(O)c(OC)c3)C2=O)ccc1O`, for which the Potency is 3.55 µM (active).

Take `COc1ccc(C(=O)NC2CC2)cc1OC1CCN(C/C=C/c2ccccc2)CC1`: the Potency is 2.24 µM (active). Still for that read-out and setting: next, `CCc1nc(SCC(=O)N2c3ccccc3CC2C)c2c(C)c(C)sc2n1` (centres undefined): 11.2 µM (active).

Consider `CCc1ccc(-c2cc(C)no2)cc1S(=O)(=O)NCc1ccco1`, for which the Potency was 12.6 µM (active). In the case of `Cc1cc(C)c(OCC(O)CNC(C)(C)C)c(C)c1` (centres undefined), the Potency is 7.08 µM (active). Regarding `C=CCN(c1ccccc1)S(=O)(=O)c1cccc(C(=O)N2CC(C)CC(C)C2)c1` (centres undefined), the Potency was 12.6 µM (active). For the compound `O=C(Nc1cc(Cl)ccc1N1CCCC1)C1=NN(c2ccccc2)C(=O)CC1`, the Potency was 12.6 µM (active).

As for `Cc1cnc(CNC(=O)c2ccc3oc(Cc4ccc(Cl)cc4)nc3c2)cn1`, the Potency was 12.6 µM (active). Still for that read-out and setting: next, `Cc1nn(-c2ccccc2)c(C)c1/C=N/n1c(-c2ccccc2Br)n[nH]c1=S`: 11.2 µM (active); `COc1ccccc1N1CCN(C(=O)c2noc(C(C)C)c2[N+](=O)[O-])CC1`: 8.91 µM (active). On to `CCOC(=O)c1cc(-c2ccccc2)sc1NC(=O)C(C)OC(=O)c1cccnc1Cl` (centres undefined), for which the Potency is 6.31 µM (active). For `CCC(=O)c1ccc(OCC(=O)NCC2(N3CCCCC3)CCCCC2)cc1`, the Potency is 14.1 µM (active). As to `Cc1cc(-c2ccc(C(C)C)c(S(=O)(=O)NCc3ccco3)c2)on1`, the Potency is 14.1 µM (active). As for `CCOC(=O)c1c(NC(=O)CSc2c[nH]c3ccccc23)sc2c1CCCC2`, the Potency was 12.6 µM (active). As for `COc1cccc(/C=N/NC(=O)c2nc(-c3ccccc3)cc(-c3ccccc3)n2)c1O`, the Potency is 7.94 µM (active).

On to `Cc1ccc(CNC(=O)COc2ccccc2-c2ccccc2)cc1`, for which the Potency was 11.2 µM (active). Turning to `CCOc1ccc(N(C)C(=O)CCc2nnc3ccc(N4CCCCC4)nn23)cc1`, the Potency was 7.94 µM (active). For the compound `CC(C)c1[nH]nc2c1C(C1C=CCCC1)C(C#N)=C(N)O2` (centres undefined), the Potency was 14.1 µM (active). Still for that read-out and setting: next, `COc1ccc(CN2CCN(C(=O)CCC(=O)Nc3nnc(C4CCCCC4)s3)CC2)cc1F`: 10 µM (active). Regarding `Nc1c(C(=O)CSc2nc3ccccc3o2)c(=O)[nH]c(=O)n1C1CC1`, the Potency was 12.6 µM (active). On the same count and under the same terms, next, `CCCSc1ccc(-c2nn(-c3ccccc3)cc2/C=C(/C#N)C(=O)NCCCOC)cc1`: 4.47 µM (active); `CCOC(=O)C1=C(NC(=S)NC(=O)c2ccccc2)c2ccccc2CC1(C)CC` (centres undefined): 11.2 µM (active). On the same count and under the same terms, next, `O=C(Nc1ccccc1C(F)(F)F)N1CCN(c2ccc3nnc(-c4ccc(F)cc4)n3n2)CC1`: 3.98 µM (active); `N#Cc1c(N2C(=O)Nc3ccccc3N2O)sc2c1CCCCCC2`: 14.1 µM (active).

For the compound `CSc1ccc(/C=C/C(=O)c2ccc(NC(=O)C(C)C)cc2)cc1`, the “activity change, negative = inhibition” value was -105%. On to `O=C(CCCl)Nc1nc2c(s1)CCc1ccccc1-2`, for which the Potency was 11.2 µM (active).

For the compound `Cc1c(O)ccc2c(CN(C)Cc3ccccc3)cc(=O)oc12`, the Potency is 12.6 µM (active). `CN(CCNC(=O)c1ccc(CS(=O)(=O)c2ccc(Br)cc2)o1)CCc1ccccc1`: the Potency is 2 µM (active).

On to `CCN(CC(=O)Nc1ccc(S(=O)(=O)N2CCOCC2)cc1)Cc1ccccc1`, for which the Potency is 10 µM (active).

Source of the values: PubChem BioAssay AID504848 (National Center for Advancing Translational Sciences (NCATS), 2011).
